CYP2C19 inhib: blocks human cytochrome P450 2C19; P33261; CYP2C19 Supersomes, luciferin-H EGE luminescence, 30 min; inhibition, % at 5 µM; 21% of 96,000 active; AID 778;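 active means CYP2C19 inhibition above a set limit at 5 µM in the primary screen, cut at about 50% in these data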;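 further: plate controls were negative control wells for no effect and 2.5 mM tranylcypromine positive control for full effect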
Target sequence (P33261 whole entry, looked up): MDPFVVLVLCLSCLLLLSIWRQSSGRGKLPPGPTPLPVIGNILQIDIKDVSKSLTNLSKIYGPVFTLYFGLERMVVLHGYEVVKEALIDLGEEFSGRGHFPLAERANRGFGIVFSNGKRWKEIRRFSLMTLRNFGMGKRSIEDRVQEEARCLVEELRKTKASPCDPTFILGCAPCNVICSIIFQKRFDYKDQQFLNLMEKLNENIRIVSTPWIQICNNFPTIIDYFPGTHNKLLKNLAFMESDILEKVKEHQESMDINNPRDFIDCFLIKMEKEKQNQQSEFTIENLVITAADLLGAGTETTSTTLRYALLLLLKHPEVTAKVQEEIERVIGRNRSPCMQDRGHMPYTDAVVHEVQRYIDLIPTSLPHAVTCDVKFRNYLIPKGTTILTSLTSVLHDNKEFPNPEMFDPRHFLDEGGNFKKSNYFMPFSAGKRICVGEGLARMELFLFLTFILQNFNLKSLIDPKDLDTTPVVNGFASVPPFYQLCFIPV
Cav3 T inh: human Cav3.2 channel inhibition, primary screen. AID 449739. 4% of 100,000 active. B-score at 10 µM. Cav3.2-expressing cells, Fluo-4 calcium fluorescence FDSS; active compounds read low;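 active means single-dose well whose peak fluorescence ratio is a statistical outlier from its plate by either plate-standardised score or position-corrected B-score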
CYP2C9 inh: inhibitors of human CYP2C9. CYP2C9 Supersomes, luciferin-H conversion, luminescence. inhibition, % at 5 µM. 20% of 96,000 active;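 active means blocking of liver enzyme CYP2C9 beyond about 50% at 5 µM, limit read from the data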
CYP2C19 act: increases human CYP2C19 enzyme activity; activation factor at 5 µM; 96,000 tested, under 10 active; AID 1025; recombinant CYP2C19, luciferin-H EGE luminescence; active compounds read high; 0 = fully inhibited enzyme, 1 = untreated enzyme;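 active means activation factor of at least 2 at 5 µM in the primary screen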;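 further: 0 = wells with 2.5 mM tranylcypromine and 1 = vehicle-only wells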
CYP2C9 activ: activators of human CYP2C9; AID 1024; 1.4% of 96,000 active; activation factor at 5 µM; recombinant CYP2C9, luciferin-H conversion, luminescence; active compounds read high; factor 1 = untreated enzyme, 0 = blocked; P11712;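 active means activation factor of 2 or more for CYP2C9 at a 5 µM dose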;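 further: 0 = sulfaphenazole-blocked wells and 1 = vehicle-only wells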
Starred values were filed as active, the others as inactive; nt = no result given. In the library only some 27% were active in any assay of this set; here they are far more common.

SMILES | CYP2C19 inhib | Cav3 T inh | CYP2C9 inh | CYP2C19 act | CYP2C9 activ
Cc1cc(C)n(-c2nc(-n3nc(C)cc3C)c3c4c(sc3n2)COC(C)(C)C4)n1 | 72.4* | nt | 38.3 | 0.3 | 0.6
CCOc1ccc2c(c1)C(C)=CC(C)(C)N2C(=O)Nc1ccccc1 | 60.7* | -0.787 | 39.5 | 0.4 | 0.6
CCC(NC(=S)NCc1ccccc1)C(=O)O (stereo not drawn) | 54.5* | 0.821 | 11.9 | 0.5 | 0.9
C=CCN(C(=O)CNS(=O)(=O)c1ccccc1)C(C(=O)NCCOC)c1ccncc1 (stereo not drawn) | 6.2 | 0.135 | 6.6 | 0.9 | 0.9
COC(=O)C1=C(C)OC(N)=C(C#N)C1c1ccco1 (stereo not drawn) | nt | -0.221 | nt | nt | nt
Cc1csc(Sc2nc3c(c(=O)[nH]c(=O)n3C)n2CCCc2ccccc2)n1 | -2.6 | -0.0576 | 7.6 | 1 | 0.9
O=C(OCCCCN1C(=O)c2ccccc2C1=O)c1n[nH]c2ccccc12 | 83.7* | -1.73 | 86.3* | 0.2 | 0.1
Cc1cc(C)n(C(=O)CNC(=O)CCc2ccccc2)n1 | 8.7 | -0.84 | -86.7 | 0.9 | 1.9
O=C(/C=N/O)NCCCn1ccnc1 | 5.0 | 0.102 | 3.7 | 0.9 | 1
O=C(Nc1nccs1)Oc1ccccc1 | 8.8 | 0.429 | 25.0 | 0.9 | 0.8
c1ccc(C(c2ccccc2)c2nc(-c3cccnc3)no2)cc1 | 86.3* | -2.84 | 96.3* | 0.1 | 0
O/N=C/c1cc(Cl)ccc1OCc1cccc2ccccc12 | 52.7* | -1.91 | 76.0* | 0.5 | 0.2
CCOCCCNS(=O)(=O)c1ccc2c(c1)oc(=O)n2CC(=O)OCC | -10.2 | 1 | 18.9 | 1.1 | 0.8
O=C(Nc1cccc2cccnc12)c1cccnc1 | 46.2 | 0.31 | -112.4 | 0.5 | 2.1*
O=C(Nc1cc(C(F)(F)F)ccc1N1CCCCC1)c1cccc([N+](=O)[O-])c1 | 32.9 | -0.781 | 56.0* | 0.7 | 0.4
COc1ccc(C)cc1C(=O)CCC(=O)Nc1ccccc1N1CCOCC1 | 80.6* | -0.236 | 81.9* | 0.2 | 0.2
CCOC(=O)C1=NN(c2ccccc2C)C2=NC(C)=C(C(=O)OC)C(c3cccs3)N12 (stereo not drawn) | nt | -5.96* | nt | nt | nt
O=C(NCc1cccnc1)c1cc(-c2ccccc2)on1 | 1.2 | 0.281 | 24.6 | 1 | 0.8
CCOc1ccc(NC(=O)C2=C(C)C(=O)OC23CCC(C)CC3)cc1 (stereo not drawn) | 89.7* | -2.91 | 69.3* | 0.1 | 0.3
CCC(OC(=O)c1cccs1)C(=O)NCc1ccc2c(c1)OCO2 (stereo not drawn) | 69.4* | -0.185 | 79.2* | 0.3 | 0.2
O=C1CSC(c2ccccn2)N1Cc1cn2ccccc2n1 (stereo not drawn) | 20.1 | nt | -11.3 | 0.8 | 1.1
COc1ccc(S(=O)(=O)Nc2cc(Sc3ncn[nH]3)c(O)c3ccccc23)cc1 | 97.3* | nt | 93.9* | 0 | 0.1
CCCSC(=O)N(CC)CC(=O)Nc1c(CC)cccc1CC | 65.5* | -1.9 | 61.8* | 0.3 | 0.4
CS(C)(=O)=NS(=O)(=O)c1ccc(Cl)cc1 | 6.8 | 0.42 | -6.4 | 0.9 | 1.1
O=C(CC1Sc2ncnn2C1=O)Nc1ccc(Br)cc1 (stereo not drawn) | 75.5* | 0.0115 | 20.1 | 0.2 | 0.8
SMILES | CYP2C19 inhib | Cav3 T inh | CYP2C9 inh | CYP2C19 act | CYP2C9 activ
CCOc1ccc(N2C(=O)CC(N3CC(C)OC(C)C3)C2=O)cc1 (stereo not drawn) | -15.7 | nt | -4.6 | 1.2 | 1
CN1CCN(C2=CC(=O)OC23CCCCC3)CC1 | nt | 0.0181 | nt | nt | nt
COc1ccc(C(C)=O)cc1COC(=O)c1cc(C)oc1C | 60.6* | -1.38 | 65.8* | 0.4 | 0.3
Cc1cc(N=Cc2c(O)n(-c3ccc4c(c3)OCO4)c(=O)c3ccccc23)ccn1 | 55.1* | 0.039 | 60.5* | 0.4 | 0.4
Cc1ccc(-c2nc(C3CCN(S(C)(=O)=O)CC3)no2)cc1 | -6.5 | -0.886 | -8.2 | 1.1 | 1.1
CC1(C(=O)Nc2nnc(C(C)(C)C)s2)Cc2ccccc2C(=O)O1 (stereo not drawn) | -5.2 | 0.0511 | 12.5 | 1.1 | 0.9
CCN1CCCC1CN(Cc1cc2cc(OC)ccc2[nH]c1=O)C(=O)NCc1ccccc1 (stereo not drawn) | 12.1 | 0.484 | 27.6 | 0.9 | 0.7
COc1cc(OC)cc(C(=O)NC(=S)Nc2cccnc2)c1 | 76.2* | -0.108 | 77.8* | 0.2 | 0.2
COC(=O)N/N=C(\C)c1ccc(Br)cc1 | -2.1 | -0.449 | -1.8 | 1 | 1
COCCCNCCOc1cc(C(C)C)ccc1C | 10.3 | 0.376 | -0.2 | 0.9 | 1
C#CCNC(=O)/C=C/c1ccc(OC)cc1 | nt | 0.258 | nt | nt | nt
CCOC(=O)CSc1nnc(CNc2ccccc2Cl)n1-c1ccccc1 | 48.2 | -3 | 19.7 | 0.5 | 0.8
OC(c1ccc2c(c1)OCO2)c1nccc2ccccc12 (stereo not drawn) | 95.4* | 0.472 | -74.0 | 0 | 1.7
OC(CNCC(c1ccco1)N1CCCCC1)c1ccccc1 (stereo not drawn) | 17.8 | nt | 0.3 | 0.8 | 1
C=C(C)C(=O)N1CC2(CC(c3cccc(NC(=O)CCCCC)c3)=NO2)C[C@H]1C(N)=O (stereo partly drawn) | nt | -0.00958 | nt | nt | nt
COc1ccc(S(=O)(=O)Cc2ccc(C(=O)NC3CCCC3)o2)cc1 | -1.5 | 0.355 | 31.1 | 1 | 0.7
CCCNS(=O)(=O)c1ccc(CCC(=O)N2CCN(c3ccc(OC)cc3)CC2)cc1 | 80.5* | 0.4 | 87.2* | 0.2 | 0.1
O=S(=O)(CC(CN1CCCC1)N1CCCC1)c1ccc2ccccc2c1 (stereo not drawn) | nt | 1.13 | nt | nt | nt
Cn1c(NCc2ccccc2Cl)nc2ccccc21 | nt | 1.43 | nt | nt | nt
Cc1cc(C)n(S(=O)(=O)/C=C/c2ccccc2)n1 | 73.9* | 1.48 | -24.5 | 0.3 | 1.2
O=C(NCCc1cccs1)C1CC(c2ccccc2[N+](=O)[O-])=NO1 (stereo not drawn) | 29.9 | 0.456 | -16.3 | 0.7 | 1.2
CCOc1ccc(S(=O)(=O)N(C)c2ccc(OCC(=O)N3CCOCC3)cc2)cc1 | 25.2 | 0.628 | 74.4* | 0.7 | 0.3
CCOC(=O)C1=C(NC#N)OC(C)=C(C)C1c1ccc(O)cc1 (stereo not drawn) | 95.5* | 0.714 | 69.8* | 0 | 0.3
Cc1nn(CC(O)COc2ccc3c(c2)CCC3)c(C)c1Br (stereo not drawn) | 24.4 | -1.48 | -1.1 | 0.8 | 1
C[n+]1cc[nH]c1SCC(=O)c1ccccc1 | 71.9* | 0.319 | -9.4 | 0.3 | 1.1
Clc1ccc(OCc2nn3c(-c4ccncc4)nnc3s2)cc1 | 91.9* | nt | 69.2* | 0.1 | 0.3
CCn1cc(S(=O)(=O)CC(=O)Nc2ccc(C)cc2)c2ccccc21 | 90.1* | -0.863 | 31.6 | 0.1 | 0.7

High-throughput results deposited in PubChem BioAssay by several laboratories.
